Sampled rows, rich in hits. Any-hit rate of the full collection: about 5.6%.
ALR H2O2 inh = inhibitors of human ALR sulfhydryl oxidase, primary screen, biochemical, H2O2 detection, HRP-luminol luminescence, single point; FAD-linked sulfhydryl oxidase ALR (Homo sapiens), P55789; purified ALR, DTT oxidation; inhibition, % (test concentration not listed); 290,000 compounds, 3.8% hits; AID 485317, 2010;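 active = mean replicate inhibition above about 79%, with every replicate also reaching it, limit read from the data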
Target sequence (P55789 whole entry, looked up): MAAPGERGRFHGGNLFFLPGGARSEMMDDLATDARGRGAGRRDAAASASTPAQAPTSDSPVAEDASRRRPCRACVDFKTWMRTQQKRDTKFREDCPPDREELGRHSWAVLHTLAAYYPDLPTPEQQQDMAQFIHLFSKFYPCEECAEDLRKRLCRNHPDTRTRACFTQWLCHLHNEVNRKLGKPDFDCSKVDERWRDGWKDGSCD
M18AAP inhibitor = PfM18AAP inhibitors, malaria aminopeptidase, primary screen, biochemical, QFRET, recombinant enzyme | 290,000 compounds, 1.2% hits | H-Glu-NHMec fluorogenic cleavage | AID 1822, 2009 | M18 aspartyl aminopeptidase (Plasmodium falciparum 3D7) | inhibition, % at 7.35 µM;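 active = inhibition above the campaign mean inhibition over all tested compounds plus 3 SD, cut at about 28% in these data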
PfG6PD inh = PfG6PD enzyme inhibitors, primary screen, biochemical, fluorescence intensity, uHTS | PfGluPho enzyme, NADPH resazurin-diaphorase fluorescence | inhibition, % at 20 µM | 350,000 compounds, 0.78% hits;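 active = inhibition reaching at least a set limit at 20 µM in the primary screen, cut at about 59% in these data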
Cardio protect = cardioprotection against H2O2-induced cell death, primary screen, uHTS, H9c2 cells, ATPLite luminescence; protection from H2O2 cell death, % at 20 µM; H9c2 cardiomyocytes, H2O2 injury protection, 2 h; 360,000 compounds, 0.63% hits;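 active = compounds giving at least 50% protection of heart cells from peroxide-induced death in the single-dose screen, raw or plate-pattern-corrected value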
PHOSPHO1 block = PubChem AID 1565; 290,000 compounds, 1.1% hits; recombinant PHOSPHO1, absorbance phosphatase assay; inhibition, % at 13.3 µM; in the data active = inhibition above about 60%
Target sequence (Q8TCT1 whole entry, looked up): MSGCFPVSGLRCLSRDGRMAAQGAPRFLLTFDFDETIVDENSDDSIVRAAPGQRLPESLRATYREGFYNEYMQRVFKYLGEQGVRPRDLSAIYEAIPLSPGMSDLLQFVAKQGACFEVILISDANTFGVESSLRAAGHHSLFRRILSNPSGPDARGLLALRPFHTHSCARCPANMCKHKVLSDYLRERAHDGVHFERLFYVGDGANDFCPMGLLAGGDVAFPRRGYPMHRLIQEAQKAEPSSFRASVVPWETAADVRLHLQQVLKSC
Large screens that a line does not name were inactive.

Cc1ccc(C(=O)C(C)Oc2ccc3ccc(=O)oc3c2)cc1 (stereo not given)	none
Cc1ccc(NC(=O)CSc2nnc(C)c(=O)[nH]2)cc1C	ALR H2O2 inh 95
CCOC(=O)c1cc(NC(=O)CSCCO)ccc1Cl	ALR H2O2 inh 99
COc1ccc(-c2n[nH]c(=S)n2Cc2ccccc2)cc1OC	none
CCOC(=O)c1sc(NC(=O)c2cc(-c3ccc(C)cc3)nc3ccccc23)c(C#N)c1C	none
O=C(O)CSc1ccc2nnc(-c3cccnc3)n2n1	none
CCN(CC)C(=O)C1=C(C)N(Cc2ccc(OC)cc2)C(=O)C(CC(=O)NCc2cccc3ccccc23)C1 (stereo not given)	none (no result: ALR H2O2 inh, M18AAP inhibitor, PHOSPHO1 block)
CCOC(=O)C1=C(COC(=O)Cc2c(F)cccc2Cl)NC(=O)NC1C (stereo not given)	none (no result: M18AAP inhibitor, PHOSPHO1 block)
Cc1cc(N(C)/N=C/c2ccccc2O)nc(-c2ccccc2O)n1	Cardio protect 50
CCc1nnc(SCC(=O)Nc2ccccc2Cl)nc1CC	ALR H2O2 inh 98
O=C(CSc1nnc2n1CCCN2)c1ccc([N+](=O)[O-])cc1	ALR H2O2 inh 97
CCCOc1cccc(C(=O)NC(=S)Nc2ccccc2)c1	none
C/C(=N\NC(=O)c1ccccc1)c1ccc(N2CCOCC2)cc1	none
CC(OC(=O)Cc1n[nH]c(=O)c2ccccc12)C(=O)Nc1ccc(F)cc1 (stereo not given)	Cardio protect 59 (no result: M18AAP inhibitor, PHOSPHO1 block)
COC(=O)c1c(NC(=O)C2COc3ccccc3O2)sc2c1CCN(C(=O)OC)C2 (stereo not given)	none (no result: ALR H2O2 inh, M18AAP inhibitor, PHOSPHO1 block)
Cc1nnc(SCC(=O)Nc2cccc(C(F)(F)F)c2)[nH]c1=O	ALR H2O2 inh 98
O=C(CC1CC2CCC1C2)Nc1nc(-c2ccccn2)cs1 (stereo not given)	Cardio protect 53.3
Cc1ccc(S(=O)(=O)CCC(=O)c2ccc(O)cc2O)cc1	ALR H2O2 inh 97.7
COc1ccc(-c2nc3c(c(SCC(=O)N4CCOCC4)n2)Cc2c(CO)cnc(C)c2O3)cc1	Cardio protect 76.9 (no result: ALR H2O2 inh)
CSc1ncccc1C(=O)N1CCCC(Nc2ccc(C)c(C)c2)C1 (stereo not given)	ALR H2O2 inh 99
COc1ccccc1CNC(=O)c1ccccc1SCC(=O)NCc1ccco1	none (no result: ALR H2O2 inh, M18AAP inhibitor, PHOSPHO1 block)
Cn1c(-c2sccc2OCc2ccc(Cl)cc2Cl)n[nH]c1=S	none
NC(=O)Nc1ccc(Nc2ccccc2)cc1	ALR H2O2 inh 99
Oc1c(Br)cc(Br)cc1CNn1cnnc1	ALR H2O2 inh 99
Cc1c(Cl)cccc1Nc1ncccc1C(=O)O	none
N#Cc1cccc(S(=O)(=O)Nc2c(NC3CCCCC3)c3ccccc3oc2=O)c1	ALR H2O2 inh 98
O=C(NCCN1C(=O)S/C(=C/c2cccnc2)C1=O)c1ccc(S(=O)(=O)N2CCCC2)cc1	none (no result: ALR H2O2 inh, M18AAP inhibitor, PHOSPHO1 block)
C=CCOc1ccc(C(=O)/C=C2/C(=O)Nc3ccccc32)cc1	none (no result: ALR H2O2 inh)
Oc1ccc(Cl)cc1CNc1cccc2cccnc12	M18AAP inhibitor 31 (no result: ALR H2O2 inh)
CN(C)c1ccc(C(CC(=O)c2ccccc2)C2CCCCC2=O)cc1 (stereo not given)	ALR H2O2 inh 98
CCOc1ccc(/C=N/NC(=O)c2cccc3ccccc23)c(OCC)c1	none
CC(=O)NC(Cc1ccccc1F)C(=O)NC1CCN(C(=O)NCc2ccccc2)CC1 (stereo not given)	none (no result: ALR H2O2 inh)
O=C(O)C1Sc2[nH]c(=O)sc2C2c3cc(Cl)ccc3OC(=O)C12 (stereo not given)	ALR H2O2 inh 94, PHOSPHO1 block 89
CCSc1nnc(NC(=O)CSc2nnc(CNC(=O)c3cc(OC)c(OC)c(OC)c3)o2)s1	none
Cc1ccccc1NC(=O)COC(=O)CCc1nc2ccccc2c(=O)[nH]1	Cardio protect 65
Cc1ccc(C2=CSC3=NCCN23)cc1	none (no result: M18AAP inhibitor, PHOSPHO1 block)
CC(C)CNC(=S)NNC(=O)c1ccc2c(c1)OCO2	PHOSPHO1 block 62
Cc1ccc(N2C(=O)SC(N(CC(=O)O)c3cccc(C)c3)C2=O)cc1 (stereo not given)	ALR H2O2 inh 99
CC(=O)NC(c1ccc(Cl)cc1)c1c(O)ccc2ccc(O)cc12 (stereo not given)	ALR H2O2 inh 96
Cc1cc2c(cc1S(=O)(=O)N1CC(C)CC(C)C1)OCC(=O)N2 (stereo not given)	none (no result: ALR H2O2 inh)
Cc1cccc(OCCCC(=O)NNC(=O)c2ccncc2)c1	none (no result: ALR H2O2 inh, M18AAP inhibitor, PHOSPHO1 block)
Cc1ccc(NC(=O)c2ccc3c(SCC(=O)O)c4c(nc3c2)CCCC4)c(Br)c1	ALR H2O2 inh 90
COC(=O)Cn1c(=NC(=O)c2cc(-c3cccs3)nc3ccccc23)sc2cc(S(N)(=O)=O)ccc21	Cardio protect 66
O=C(Nc1ccncc1)C1COc2ccccc2O1 (stereo not given)	none
COc1ccc(NC(=S)Nc2ncccc2C)c(OC)c1	ALR H2O2 inh 99.0
Cc1cc(N)ccc1N1CCCC1	ALR H2O2 inh 98, PfG6PD inh 88
O=C(CSc1nnc2c3ccccc3c3ccccc3c2n1)Nc1ccccc1	none (no result: PfG6PD inh, Cardio protect)
COc1ccccc1-n1cc(C(=O)NCC(=O)N2CCN(c3ccccc3)CC2)c2ccccc2c1=O	PHOSPHO1 block 63 (no result: ALR H2O2 inh)
Cc1ccc(S(=O)(=O)N2[C@@H](c3ccc(F)cc3)C(C(=O)O)=CC[C@H]2c2cccs2)cc1	none (no result: M18AAP inhibitor, PHOSPHO1 block)
Cc1ccccc1NC(=S)NCCO	none
Cc1ccc(N=Nc2c(N)[nH]n3c(=O)cc(-c4ccccc4)nc23)cc1	none
C#CCOCCOCCOCCNc1nc(N2CCN(C(=O)CCCCCCCCCCNC(=O)[C@H](CO)n3cc(CCCSC)nn3)CC2)nc(N2CCN(C(=O)CCCCCCCCCCNC(=O)[C@H](CCCN=C(N)N)n3cc(C[C@@H](C)CC)nn3)CC2)n1	none (no result: M18AAP inhibitor, PHOSPHO1 block)
CCC(C)(C)n1nnnc1CN1CCc2ccccc21	ALR H2O2 inh 98
CCCc1cc(=O)n2[nH]cc(-c3ccc(Cl)cc3)c2n1	ALR H2O2 inh 99.0
C=C1C(C(=O)Nc2cccc(OC)c2)C1C(=O)Nc1cccc(OC)c1 (stereo not given)	none
CC(/C=N/NC(=O)c1ccccc1F)=C\c1ccccc1	none
COc1ccc2cc(C(=O)N3CCCC(Nc4ccc(F)cc4)C3)n(C)c2c1 (stereo not given)	none
O=C1CCC/C1=C/Nc1ccc2c(c1)OCO2	none
CC1(C)CC(=O)C(C(N)=NC(=O)c2ccccc2)=C(O)C1	none
Cc1ccc(C)c(S(=O)(=O)N2CCCC2CNC(=O)C(=O)NCCc2ccccc2)c1 (stereo not given)	none (no result: M18AAP inhibitor, PHOSPHO1 block)
COc1ccc(N/N=C(/N=Nc2nc(C)cc(=O)[nH]2)c2ccccc2)cc1	none
CN1CSC2=C(C#N)C(c3cccc(OCc4ccccc4)c3)CC(=O)N2C1 (stereo not given)	PfG6PD inh 91.5 (no result: ALR H2O2 inh)
CN1CCN(C(=O)C2CCCN(S(=O)(=O)c3ccc(Cl)cc3)C2)CC1 (stereo not given)	PHOSPHO1 block 65

From PubChem
